# Measurements published in PubChem BioAssay (NCI).
# The panel holds about 83,000 compounds, 20% with a hit somewhere; the sample as a whole holds those more often.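 Testing used 96-well plates and a 48-hour single-concentration exposure. Example: -40 means 40% of the starting cells died.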 A number with no mark means an inactive call. The source made the active and inactive calls. How the source made its calls: active means growth percent below 10; inactive means the rest.
# Tests used:
# Test in all cases: NCI-60 one-dose screen, 48 h (100 = growth as untreated, 0 = no growth, -100 = all killed)
# Conditions in all cases: 10 µM
# RPMI-8226 leukemia = system: RPMI-8226 leukemia
# OVCAR-8 ovarian = system: OVCAR-8 ovarian
# OVCAR-5 ovarian = system: OVCAR-5 ovarian
# OVCAR-4 ovarian = system: OVCAR-4 ovarian
# SK-OV-3 ovarian = system: SK-OV-3 ovarian
# IGROV1 ovarian = system: IGROV1 ovarian
# OVCAR-3 ovarian = system: OVCAR-3 ovarian
# HS 578T breast = system: HS 578T breast
# NCI/ADR-RES ovarian = system: NCI/ADR-RES ovarian
# T-47D breast = system: T-47D breast
# MDA-MB-435 melanoma = system: MDA-MB-435 melanoma
# SW-620 colon = system: SW-620 colon
# MCF7 breast = system: MCF7 breast
# HCT-116 colon = system: HCT-116 colon
# KM12 colon = system: KM12 colon
# BT-549 breast = system: BT-549 breast
# HCC-2998 colon = system: HCC-2998 colon
SMILES,growth (RPMI-8226 leukemia),growth (OVCAR-8 ovarian),growth (OVCAR-5 ovarian) [%],growth (OVCAR-4 ovarian),growth (SK-OV-3 ovarian),growth (IGROV1 ovarian),growth (OVCAR-3 ovarian),growth (HS 578T breast),growth (NCI/ADR-RES ovarian),growth (T-47D breast),growth (MDA-MB-435 melanoma),growth (SW-620 colon),growth (MCF7 breast),growth (HCT-116 colon),growth (KM12 colon),growth (BT-549 breast) [%],growth (HCC-2998 colon)
Cn1cnc([N+](=O)[O-])c1Sc1nnc(-c2ccccc2)c(-c2ccccc2)n1,43.8%,102%,93.6,73.9%,120%,72%,51.3%,106%,82.3%,9.12% (active),42.1%,48%,61.9%,32.8%,92.5%,,
CC(Oc1ccc(Cl)cc1)c1ccccc1 (stereo not drawn),101%,110%,103,103%,103%,96%,107%,104%,103%,95.7%,101%,96.4%,102%,98.9%,103%,114,115%
CCOC(=O)c1ccc(NC(=O)Nc2nncs2)cc1,6.49% (active),10.8%,42.4,49.9%,3.12% (active),16.5%,-32.7% (active),25.3%,,49.3%,-41.3% (active),18%,21.7%,12.6%,12.4%,13.7,18.8%
CCCCn1c(=O)[nH]c2c(c1=O)C(c1ccc(Cl)cc1)c1c([nH]c(=O)n(CCCC)c1=O)N2,104%,99.5%,99.5,102%,94.7%,102%,,106%,,73.3%,103%,101%,88.2%,96.6%,102%,100,103%
COc1cc(Nc2ccnc(N3CCN(c4ccnc5cc(Cl)ccc45)CC3)n2)cc(OC)c1,-27.6% (active),1.09% (active),30.8,30.4%,6.6% (active),3.24% (active),15%,24.6%,7.19% (active),-16.6% (active),1.35% (active),11%,0.585% (active),5.15% (active),8.26% (active),,9.25% (active)
CS(=O)(=O)Nc1ccc(OCc2nnc(-c3ccc(Cl)cc3)o2)c(F)c1,87.9%,98.1%,99.5,82.1%,88.8%,104%,107%,98.1%,96.9%,63.1%,104%,108%,81.7%,86.9%,98.6%,89.4,101%
CCCCOCC(=O)NC(NP(=O)(N(C)C)N(C)C)C(Cl)(Cl)Cl (stereo not drawn),100%,62.8%,109,116%,124%,,98%,113%,105%,7.73% (active),102%,108%,103%,96.6%,133%,,103%
CCn1nc(-c2ccc(C(=O)OC)cc2)nc2c(=O)n(C)c(=O)nc1-2,61.2%,45.8%,105,14.1%,9.16% (active),87.4%,25.7%,35.6%,70%,84.1%,64.1%,97.7%,80%,51.5%,80.4%,98.2,116%
COc1ccc2c(c1)/C(=C/c1cc(OC)c(OC)c(OC)c1)C(=O)N2C,-25.2% (active),28.8%,66.4,47.3%,19.3%,0.661% (active),-72% (active),-12.4% (active),2.46% (active),-11.1% (active),-50.3% (active),1.64% (active),4.54% (active),19.3%,-20.8% (active),57.1,
Cc1cc(Nc2cccc(F)c2)nc(NCc2ccccc2)n1,-3.16% (active),19.2%,60.9,15.9%,80.6%,27.1%,,68.4%,11%,15.6%,23.2%,22.7%,15.1%,15.8%,14.1%,82,26.9%
Cn1c(=O)c2[nH]c(C(O)c3ccc(Cl)cc3)nc2n(C)c1=O (stereo not drawn),90.6%,97.8%,99.6,91.3%,101%,111%,109%,87.9%,97.9%,101%,101%,89.5%,96.6%,95%,97.3%,93.6,97.8%
FC(F)(F)c1ccc(-c2nc(-c3nc4cc(Cl)c(Cl)cc4[nH]3)c3ccccn23)cc1,71.5%,63.3%,88.6,4.24% (active),38%,66.3%,52.7%,3.78% (active),63.5%,61.6%,73.4%,80%,48%,33.8%,52.8%,88.2,83%
CCCCCCCCCCCCc1ccc(C(=O)/C=C/C(=O)O)cc1,6.04% (active),67.1%,94.1,70.9%,98.6%,72.7%,47%,93.7%,,11.6%,109%,-23.1% (active),-5.2% (active),-61.3% (active),97.7%,45,
O=C(O)CCCN1C(=O)NC2(C1=O)c1ccccc1-c1ccccc12,99.9%,97.3%,101,106%,103%,101%,,93.9%,,89.4%,103%,104%,97.3%,95.6%,102%,96.7,101%
Cc1cc(C)c2nc(C)c(C)[n+]([O-])c2c1,90.7%,94%,99.6,107%,85.4%,,110%,112%,104%,94.9%,111%,114%,95.6%,97.3%,106%,106,97.9%
FC(F)(F)c1ccc(-c2cnc(Cl)nc2NCc2cc(C(F)(F)F)cc(C(F)(F)F)c2)cc1,0.828% (active),15.6%,35.2,19.5%,43.4%,45.5%,3.89% (active),26.8%,12.5%,10.5%,14.3%,17.5%,4.38% (active),4.49% (active),13.1%,26.2,
CCCCCC(CCC)COC(=O)c1ccc(OC)cc1 (stereo not drawn),91.8%,96.5%,102,109%,101%,,111%,106%,,87.7%,106%,104%,92.5%,100%,109%,104,99.5%
CC(=O)n1nc(C(=O)OC(C)(C)C)c2cc(F)c(F)cc21,89.1%,105%,104,98.5%,114%,97.5%,96.8%,106%,98.3%,104%,95.9%,94.1%,99.2%,95%,90%,119,
CCCCCN(CCCCC)C(C)C(O)c1ccc2cc(Cl)c3ccccc3c2c1 (stereo not drawn),84.1%,99.9%,,105%,88.8%,98.3%,97.4%,89.4%,98.9%,83.8%,103%,80%,90.6%,65.7%,103%,110,97.6%
